Data taken from PubChem BioAssay (EPA / NIEHS).
Values joined by “and” are separate entries in the source; they are usually repeats but may differ in a detail not shown here. Equal values may be shown once. Records with an inconclusive call do not appear. Active and inactive are the calls of the source. The calls were made as follows, unless noted: active = hit-call score of the fitted dose curve at least 0.9, where 1 is the maximum; inconclusive = response in the unintended direction; inactive = score below 0.9.

Experiments:
[1] = molecular target: Nucleoli Translocation, AR (gene 367) (UniProt P10275); assay: UPITT_HCI_U2OS_AR_TIF2_Nucleoli_Antagonist: University of Pittsburgh U2OS Androgen Receptor-Transcriptional Intermediary Factor 2 (AR-TIF2) Antagonism High Content Imaging Assay for Nucleoli Translocation (AID 2283997)
Sequence of Nucleoli Translocation, AR (gene 367) (P10275 whole entry, looked up): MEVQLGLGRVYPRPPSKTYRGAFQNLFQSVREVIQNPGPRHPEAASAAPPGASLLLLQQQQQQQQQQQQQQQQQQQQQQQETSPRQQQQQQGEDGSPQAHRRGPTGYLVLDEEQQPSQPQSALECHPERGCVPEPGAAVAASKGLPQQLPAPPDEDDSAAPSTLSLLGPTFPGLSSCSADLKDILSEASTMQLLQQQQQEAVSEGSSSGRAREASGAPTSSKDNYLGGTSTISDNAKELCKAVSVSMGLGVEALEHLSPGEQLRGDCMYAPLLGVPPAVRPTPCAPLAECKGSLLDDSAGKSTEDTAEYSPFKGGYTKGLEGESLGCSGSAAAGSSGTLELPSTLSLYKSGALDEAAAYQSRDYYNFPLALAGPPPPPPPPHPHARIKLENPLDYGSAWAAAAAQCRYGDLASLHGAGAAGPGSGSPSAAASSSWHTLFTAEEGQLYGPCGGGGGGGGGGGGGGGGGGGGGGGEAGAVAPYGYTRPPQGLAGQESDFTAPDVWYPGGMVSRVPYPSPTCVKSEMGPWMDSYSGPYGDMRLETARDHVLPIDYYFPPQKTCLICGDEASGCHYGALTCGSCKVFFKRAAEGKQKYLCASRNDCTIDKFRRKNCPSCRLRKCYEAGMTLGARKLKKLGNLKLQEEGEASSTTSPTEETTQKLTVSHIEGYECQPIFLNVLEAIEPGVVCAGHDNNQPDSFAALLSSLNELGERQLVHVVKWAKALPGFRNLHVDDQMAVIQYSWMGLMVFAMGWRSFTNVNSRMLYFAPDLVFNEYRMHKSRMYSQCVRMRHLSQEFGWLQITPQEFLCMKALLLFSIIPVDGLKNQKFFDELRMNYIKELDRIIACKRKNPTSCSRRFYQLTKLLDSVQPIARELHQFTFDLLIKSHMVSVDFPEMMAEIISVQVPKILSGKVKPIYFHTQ
Summary of the method: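 An antagonist-mode imaging screen: engineered U2OS (AR-RFP, TIF2-GFP) exposed to 20 uM compound, 0.2% DMSO. Activity reflects nucleolar red fluorescence change relative to DHT baseline.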

[2] = molecular target: Nucleoli Translocation, AR (gene 367) (UniProt P10275); assay: UPITT_HCI_U2OS_AR_TIF2_Nucleoli_Agonist: University of Pittsburgh U2OS Androgen Receptor-Transcriptional Intermediary Factor 2 (AR-TIF2) Agonism High Content Imaging Assay for Nucleoli Translocation (AID 2283998)
Summary of the method: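 U2OS cells expressing RFP-tagged human AR and GFP-tagged TIF2; red fluorescence in nucleoli quantified by high-content imaging. Primary screen at 20 uM final (0.2% DMSO); concentration-response 0.195–50 uM (0.5% DMSO), fitted upward versus DMSO.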

[3] = molecular target: Ratio of Nucleoli Translocation and Cytoplasm, AR (gene 367) (UniProt P10275); assay: UPITT_HCI_U2OS_AR_TIF2_Nucleoli_Cytoplasm_Ratio_Agonist: University of Pittsburgh U2OS Androgen Receptor-Transcriptional Intermediary Factor 2 (AR-TIF2) Agonism High Content Imaging Assay for Ratio of Nucleoli Translocation and Cytoplasm (AID 2284000);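 also: hits raise the red nucleolar to cytoplasm ratio above vehicle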
Sequence of Ratio of Nucleoli Translocation and Cytoplasm, AR (gene 367) (P10275 whole entry, looked up): as above
Summary of the method: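 Primary screen at 20 uM final (0.2% DMSO), then triplicate confirmation and dose-response from 0.195 to 50 uM final (0.5% DMSO). Cells: U2OS with AR-RFP and TIF2-GFP. Endpoint is the nucleoli/cytoplasm red-fluorescence ratio, gain-of-signal vs DMSO.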

[4] = CCTE_Harrill_HTTr_Viability_MCF7: CCTE's 6-hour Cell Viability Assessment for the High-Throughput Transcriptomics (HTTr) Platform, in MCF-7 cells cultured in DMEM + 10% fetal bovine serum, Harrill Lab (AID 2284010; active = hit-call score of the fitted dose curve at least 0.9, where 1 is the maximum; inactive = score below 0.9)
Summary of the method: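 Propidium iodide exclusion, imaged by high-content analysis, gauged viability after a six-hour exposure across eight concentrations. Cells were MCF-7 grown in DMEM with 10% fetal bovine serum; fits run in both directions against DMSO.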

[5] = CCTE_Harrill_HTTr_Apoptosis_MCF7: CCTE's 6-hour Apoptosis Assessment for the High-Throughput Transcriptomics (HTTr) Platform, in MCF-7 cells cultured in DMEM + 10% fetal bovine serum, Harrill Lab (AID 2284011; active = hit-call score of the fitted dose curve at least 0.9, where 1 is the maximum; inactive = score below 0.9)
Summary of the method: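 MCF-7 cells in DMEM + 10% FBS exposed 6 h to chemicals over an eight-point dilution series. Caspase-3/7 activation imaged by high-content CellEvent Green staining; fitted bidirectionally versus DMSO.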

[6] = CCTE_Harrill_HTTr_CellCount_MCF7: CCTE's Cell Proliferation Assessment for the High-Throughput Transcriptomics (HTTr) Platform, Harrill Lab (AID 2284012);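 also: cells exposed to compound for six hours; intended direction is loss of nuclei count meaning fewer cells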
Summary of the method: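 Cell count from high-content imaging of Hoechst-labeled nuclei serves as viability/growth readout. Chemicals were applied to MCF-7 cells in eight concentrations for six hours, with fitting in both directions relative to DMSO.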

[7] = molecular target: Ratio of Nucleoli Translocation and Cytoplasm, AR (gene 367) (UniProt P10275); assay: UPITT_HCI_U2OS_AR_TIF2_Nucleoli_Cytoplasm_Ratio_Antagonist: University of Pittsburgh U2OS Androgen Receptor-Transcriptional Intermediary Factor 2 (AR-TIF2) Antagonism High Content Imaging Assay for Ratio of Nucleoli Translocation and Cytoplasm (AID 2283999);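 also: antagonists lower the DHT-driven ratio of nucleolar to cytoplasmic red signal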
Summary of the method: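 High-content imaging of red fluorescence ratio, nucleoli versus cytoplasm, in U2OS expressing AR-RFP and TIF2-GFP, fitted relative to DHT. Compounds tested once at 20 uM final, then 0.195 to 50 uM final in serial dilution.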

[8] = CCTE_Simmons_MITO_basal_resp_rate: CCTE's HepG2 Seahorse XF Respirometric Screening Assay at Basal Respiratory State, Simmons Lab (AID 2284001; active = hit-call score of the fitted dose curve at least 0.9, where 1 is the maximum; inactive = score below 0.9); settings: actives raise or lower the signal
Summary of the method: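 Readout is oxygen consumption rate after test compound injection, measured by Seahorse XF in HepG2 cells. Seven concentrations from 125 nM up to 100 uM final are tested, and activity in either direction is fitted against DMSO.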

[9] = CCTE_Simmons_MITO_max_resp_rate: CCTE's HepG2 Seahorse XF Respirometric Screening Assay at Maximal Respiratory State [uncoupled], Simmons Lab (AID 2284002; active = hit-call score of the fitted dose curve at least 0.9, where 1 is the maximum; inactive = score below 0.9); settings: actives raise or lower the signal
Summary of the method: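 HepG2 oxygen consumption measured on Seahorse XF after FCCP uncoupling, following test compound injection; 7 concentrations from 125 nM to 100 uM final. Readings every 6 min over 72 min, three biological replicates; bidirectional fit versus DMSO.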

[10] = CCTE_Simmons_MITO_viability: CellTiter-Glo Viability Assessment for CCTE's HepG2 Seahorse XF Respirometric Screening Assay [post-hoc], Simmons Lab (AID 2284007);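 also: cells exposed to chemical for 90 min before the ATP read; actives lower ATP signal relative to DMSO baseline meaning reduced viability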
Summary of the method: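 Luciferase-coupled ATP read-out after the Seahorse run: HepG2 cells treated 90 minutes with test chemical, 7-point series of 125 nM–100 uM final, in triplicate biological runs. Vehicle DMSO; dichlone as positive control over 8 concentrations.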

[11] = CCTE_Shafer_MEA_acute_spike_number: CCTE's Neural Acute Assay for Total Number of Spikes, Shafer Lab (AID 2284008; active = hit-call score of the fitted dose curve at least 0.9, where 1 is the maximum; inactive = score below 0.9;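 as to AC50: curve fitted for decrease in spike count so AC50 reflects inhibitors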)
Summary of the method: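 Rat primary cortical neurons on 48-well MEA plates, DIV 13 or 15, at 37 C. 40 min baseline then 40 min with compound (0.03-40 uM); spikes detected at 8x rms noise, expressed as percent change from baseline.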

[12] = CCTE_Shafer_MEA_acute_firing_rate_mean: CCTE's Neural Acute Assay for Mean Firing Rate, Shafer Lab (AID 2284009; active = hit-call score of the fitted dose curve at least 0.9, where 1 is the maximum; inactive = score below 0.9;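 also: analyzed for loss of signal so actives lower firing rate relative to DMSO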)
Summary of the method: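 Spontaneous spiking of primary rat cortical networks, DIV 13/15, 37 C. Compound 0.03-40 uM, n ≥3 wells; 40 min baseline vs 40 min treated. Endpoint fitted in loss-of-signal direction against DMSO.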

[13] = CCTE_Shafer_MEA_acute_burst_number: CCTE's Neural Acute Assay for Single-Electrode Bursts, Shafer Lab (AID 2284013; active = hit-call score of the fitted dose curve at least 0.9, where 1 is the maximum; inactive = score below 0.9)
Summary of the method: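 Burst totals were derived with adaptive spike detection (8x rms threshold) on filtered signals from rat cortical cultures; change relative to pre-treatment baseline after 40-min compound exposure (0.03-40 uM) was fitted in the negative direction against DMSO.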

[14] = CCTE_Shafer_MEA_acute_burst_duration_mean: CCTE's Neural Acute Assay for Mean Burst Duration, Shafer Lab (AID 2284014; active = hit-call score of the fitted dose curve at least 0.9, where 1 is the maximum; inactive = score below 0.9;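 also: hits are decreases in mean burst duration relative to DMSO controls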)
Summary of the method: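 Acute exposure of mature rat cortical networks (DIV 13 or 15) grown on microelectrode arrays to 0.03-40 uM compound. Mean burst duration compared with the 40-min pre-dose baseline over a 40-min post-dose recording at 37 C.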

DIO1 (gene 1733) = assay: CCTE_GLTED_hDIO1: CCTE's human Deiodinase 1 (DIO1) Inhibition Assay, Great Lakes Toxicology and Ecology Division (GLTED) Lab (AID 2283987);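 also: isolated human DIO1 enzyme in a cell-free setup rather than cells; enzyme activity read as free iodide liberated from substrate via Sandell-Kolthoff colorimetry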
Summary of the method: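 Cell-free human DIO1 enzyme incubated 3 h with test chemical; iodide freed from substrate then measured by Sandell-Kolthoff absorbance. Run in triplicate; loss of signal relative to DMSO taken as inhibition.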

Measured: AC50

C[C@H]1CCCC(=O)CCC/C=C/c2cc(O)cc(O)c2C(=O)O1
inactive: [4] | [5] | [6]
active: [1] 6.39 µM | [2] 80.6 µM | [3] 84.8 µM

COP(=O)(OC)OC
inactive: [1] | [2] | [7] | [4] | [5] | [6]

C=C(C)C(=O)[O][Sn]([CH2]CCC)([CH2]CCC)[CH2]CCC
active: [8] 6.57 µM | [9] 5.4 µM | [10] 10.9 µM | [11] 0.0312 µM | [12] 0.0311 µM | [4] 22.3 µM | [5] 11 µM | [6] 11 µM | [13] 0.0118 µM | [14] 3.11 µM

CCOP(=S)(OCC)Oc1nc(Cl)c(Cl)cc1Cl
active: [1] 50 µM | [10] 23.4 µM
not listed: [11] | [12] | [13] | [14] | DIO1 (gene 1733)
inactive: all other assays above

Cc1ccccc1C(=O)Nc1cccc(OC(C)C)c1
inactive: [1] | [2] | [7] | [3] | [4] | [5] | [6]

O=C(O)C(F)(F)C(F)(F)C(F)(F)C(F)(F)C(F)(F)C(F)(F)C(F)(F)C(F)(F)C(F)(F)C(F)(F)F
active: DIO1 (gene 1733) 157 µM and 18 µM | [14] 20 µM
not listed: [1] | [2] | [3] | [7] | [10]
inactive: all other assays above

Cl/C=C\C[N+]12CN3CN(CN(C3)C1)C2
active: [1] 50 µM | [7] 50 µM
inactive: [2] | [3]

C=CC(=O)OCCCCCC(C)C
inactive: [1] | [2] | [7]
active: DIO1 (gene 1733) 30.8 µM

Cc1ccc2ccccc2c1C
inactive: [1] | [2] | [7] | [3] | [4] | [5]

O=C(Nc1ccc2[nH]ccc2c1)c1cc2cc(F)ccc2n1Cc1cccc(F)c1
inactive: [8] | [9] | [4] | [5] | [13] | [14]
active: [11] 1.43 µM | [12] 1.43 µM

COP(=S)(OC)Oc1ccc(Sc2ccc(OP(=S)(OC)OC)cc2)cc1
inactive: [1] | [2] | [7] | [3] | [4] | [5]
active: DIO1 (gene 1733) 1.19 µM

c1cc[c]([Hg][c]2ccccc2)cc1
inactive: [2] | [3]
active: [1] 70.3 µM | [7] 85.1 µM
